Measurements: PubChem BioAssay (NCI)
Compounds without any hit were thinned out: in the full panel of roughly 83,000, 20% have a hit.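 Note: values are percent growth. 100 is the growth of untreated cells, values between 100 and 0 indicate rising inhibition; between -100 and 0 indicates cell death.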 Values without a mark were called inactive. Activity calls are given as the source filed them. Rule for the calls: active = growth percent below 10; inactive = the rest.

How the values were obtained:
Experiment in all cases: NCI-60 one-dose screen, 48 h (100 = growth as untreated, 0 = no growth, -100 = all killed)
Details in all cases: 10 µM unless noted
T-47D breast = test system: T-47D breast
BT-549 breast = test system: BT-549 breast
MDA-MB-435 melanoma = test system: MDA-MB-435 melanoma
SW-620 colon = test system: SW-620 colon
MCF7 breast = test system: MCF7 breast
HCC-2998 colon = test system: HCC-2998 colon
KM12 colon = test system: KM12 colon
HCT-116 colon = test system: HCT-116 colon

SMILES | growth (T-47D breast) | growth (BT-549 breast) | growth (MDA-MB-435 melanoma) | growth (SW-620 colon) | growth (MCF7 breast) | growth (HCC-2998 colon) | growth (KM12 colon) | growth (HCT-116 colon)
COc1ccc(Nc2nc(N)nc3c(=O)[nH]ccc23)cc1 | 96.6% | 102% | 113% | 99.5% | 79.7% | 107% | 104% | 
CN1C(=O)NC(Cc2c[nH]c3c(Cl)cccc23)C1=O (stereo not given) | 111% | 118% | 114% | 112% | 96.2% | 97.5% | 96.6% | 
CC(C)[C@@]12C[C@@H](OC(=O)C3CO3)[C@@](C)(O1)[C@@H]1CC[C@@H](C)[C@H]1[C@@H]2OC(=O)/C=C/c1ccccc1 (stereo not given in full) | 58.8% | 77.1% | 109% | 98.3% | 85.7% | 95% | 99.7% | 
CCc1onc(-c2ccc(OC)cc2)c1-c1ccccc1OCCN(CC)CC | 91.7% | 81.1% | 90.5% | 94.7% | 95.6% |  | 93.1% | 70.9%
CC(=O)N1N=C(C2C(=O)N(C)C(=O)N(C)C2=O)CC1c1ccccc1C(=O)O (stereo not given) | 95.4% | 91.8% | 102% | 107% | 101% |  | 114% | 
COc1ccc(/C=C/c2nc(NCCCN(C)C)c3ccccc3n2)cc1 | 81.1% | 47.3% | -57.9% (active) | 4.57% (active) |  | 28.3% | 32.1% | 38%
COc1cc(OC)c2sc(-c3ccc(-n4cncc4-c4ccc(OC)c(N)c4)cc3)nc2c1 | 77.2% | 75.2% | 68.8% | 89.1% |  | 91.8% | 77.7% | 66%
O=C1NN(C(=O)c2ccccc2)C(c2ccc(Cl)c(Cl)c2)=C/C1=C\c1ccccc1[N+](=O)[O-] | 27.6% [6.75 µM] | -7.17% [6.75 µM] (active) | 58.5% [6.75 µM] | 13.7% [6.75 µM] |  | -20.5% [6.75 µM] (active) | 4.6% [6.75 µM] (active) | 
CC1(C)CC(=O)c2cc3c(N)c(C(=O)Nc4ccc(Cl)cc4)sc3nc2C1 | 96.2% | 125% | 109% | 109% |  | 116% | 117% | 108%
Oc1ccccc1-c1nnc(COc2ccc(Cl)cc2Cl)o1 | 42.6% |  | 63.9% | 51.2% | 20.6% | 76.8% | 41.5% | 18.2%
COc1cc(NCCC2CCCCN2)c2ncccc2c1OC (stereo not given) | 38% |  | -62.6% (active) | 74.9% | 57.3% | 80.6% | 87.5% | 46.9%
CCN(CC)CCNC(=O)n1cc(-c2ccncc2)c(-c2cc(Cl)cc(OC)c2)n1 | 87.3% | 95.6% | 83.5% | 100% |  |  | 98.3% | 85.5%
FC(F)(F)c1cc(-c2nnc3n2N=C(Cl)CS3)cc(C(F)(F)F)c1 | 84.5% | 88.4% |  | 89.7% | 94.3% |  | 109% | 90.5%
C=C(C)[C@@H]1CC[C@]2(C(=O)NC(COC(=O)C(Cl)Cl)(COC(=O)C(Cl)Cl)COC(=O)C(Cl)Cl)CC[C@]3(C)[C@H](CC[C@@H]4[C@@]5(C)CC[C@H](OC(C)=O)C(C)(C)[C@@H]5CC[C@]43C)[C@@H]12 | 31.9% | 80.4% | 73.6% | 62.1% |  | 66.1% | 36.8% | -16.7% (active)
COc1cc(Cl)cc(-c2nn(C(=O)NCCN3CCOCC3)cc2-c2ccncc2)c1 | 57.4% | 115% | 2.37% (active) | 57.5% |  | 88.6% | 61.7% | 51.3%
O=C(Nc1cccc(-n2ccc3c(NC(=O)c4ccccc4)nccc32)c1)c1ccc(Cl)c(Cl)c1 | -55.4% (active) | -75.7% (active) | -78.1% (active) | -80.3% (active) |  | -90.9% (active) | -75.2% (active) | 
C[N+](C)(C)CC(=O)N/N=C\c1ccco1 | 97.7% |  | 107% | 98.9% | 88.6% | 110% | 96.8% | 101%
C[Si](C)(C)C(c1ccccc1)c1ccccc1 | 91.4% | 108% | 92.1% | 101% |  | 97.2% | 107% | 97.7%
Cc1ccc(C)c2c1SC1=NNC(Oc3ccc(Cl)cc3)=C(C#N)C(=N)N12 | 84.4% | 107% | 113% | 104% |  | 105% | 109% | 108%
COc1ccc2[nH]cc(C3(c4c[nH]c5ccc(OC)cc45)C(=O)Nc4ccc(F)cc43)c2c1 | 93.7% | 80.1% | 9.03% (active) | 25.9% |  | 72% | 51.1% | 
CCOC(=O)Nc1ccc2nc(N3CCCCCC3)sc2c1 | 41.6% | 65.7% | 7.4% (active) | 24.5% |  | 50.3% | 21.6% | 27.9%
COC(=O)[C@@H](Cc1c[nH]c2ccccc12)NC(=O)/C=C/c1ccccc1 | 32.2% | -0.499% (active) | -84.3% (active) | 27.5% |  | 66% | 27.3% | 
Cc1[nH]c2ccccc2c1C1=CC(=O)C=CC1=O | 28.5% | 96.9% | 38.9% | 69.2% |  | 98.8% | 88.2% | 82.4%
CN1C(=O)N(C)C2C1NN=c1s/c(=C\c3ccsc3)c(=O)n12 (stereo not given) | 44.3% | 37% | -3.38% (active) | 26.6% |  | 73.7% | 18.9% | 18.5%
C[N+](C)(C)CCCCCCCCCC[N+](C)(C)C | 88.6% |  | 103% | 95.8% | 91% | 105% | 103% | 106%
CC(SC(C)C(=O)N/N=C/c1cccc(Cl)c1)C(=O)N/N=C\c1cccc(Cl)c1 (stereo not given) | 87.8% | 102% | 72.8% | 27.7% |  | 96.5% | 71.7% | 2.39% (active)
